For some of these results: Entries with a potency or affinity are not part of this list.
Experiments:
Set-up in all cases: scale not given: direction of the effect not stated beside the values
[1] = target: Protein translocase subunit SecA (Escherichia coli (strain K12)) (UniProt P10408); experiment: Assay to Identify E. coli SecA ATPase Inhibitors; type: functional; settings: 30 µM
[2] = target: T1, Ubiquitin-activating enzyme e1, putative (Leishmania donovani (strain BPK282A1)) (UniProt E9BSI1); experiment: Leishmania donovani Ubiquitin Activating Enzyme (LdE1); type: functional; settings: 30 µM
T1 sequence (whole entry): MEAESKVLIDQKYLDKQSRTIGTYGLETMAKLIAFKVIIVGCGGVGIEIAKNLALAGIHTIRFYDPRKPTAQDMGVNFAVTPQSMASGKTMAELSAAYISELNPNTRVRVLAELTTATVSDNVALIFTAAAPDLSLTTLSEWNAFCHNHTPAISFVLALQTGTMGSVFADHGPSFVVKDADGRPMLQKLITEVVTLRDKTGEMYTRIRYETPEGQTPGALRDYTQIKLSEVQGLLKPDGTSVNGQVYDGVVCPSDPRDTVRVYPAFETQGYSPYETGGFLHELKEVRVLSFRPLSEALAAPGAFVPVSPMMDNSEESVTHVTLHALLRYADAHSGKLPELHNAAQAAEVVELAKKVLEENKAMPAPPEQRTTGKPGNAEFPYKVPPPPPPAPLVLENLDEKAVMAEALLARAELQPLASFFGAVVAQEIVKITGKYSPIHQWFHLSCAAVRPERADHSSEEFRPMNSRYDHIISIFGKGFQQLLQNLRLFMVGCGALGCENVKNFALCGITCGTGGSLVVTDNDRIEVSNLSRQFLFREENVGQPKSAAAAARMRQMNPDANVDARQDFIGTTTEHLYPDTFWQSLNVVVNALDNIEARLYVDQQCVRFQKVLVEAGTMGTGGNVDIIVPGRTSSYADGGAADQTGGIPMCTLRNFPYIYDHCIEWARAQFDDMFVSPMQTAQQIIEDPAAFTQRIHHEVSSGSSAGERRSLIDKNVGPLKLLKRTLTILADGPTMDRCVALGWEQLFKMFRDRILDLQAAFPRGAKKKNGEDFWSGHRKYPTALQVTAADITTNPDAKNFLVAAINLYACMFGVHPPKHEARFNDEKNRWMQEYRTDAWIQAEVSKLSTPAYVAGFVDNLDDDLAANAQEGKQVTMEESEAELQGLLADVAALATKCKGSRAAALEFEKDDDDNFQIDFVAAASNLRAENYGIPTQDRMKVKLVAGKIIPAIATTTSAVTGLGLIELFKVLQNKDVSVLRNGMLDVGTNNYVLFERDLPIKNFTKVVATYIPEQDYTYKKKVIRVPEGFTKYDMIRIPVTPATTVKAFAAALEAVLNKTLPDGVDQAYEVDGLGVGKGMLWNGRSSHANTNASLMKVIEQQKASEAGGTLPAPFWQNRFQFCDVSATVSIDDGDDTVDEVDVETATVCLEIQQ

[3] = target: Sialic acid-binding Ig-like lectin 9 (Homo sapiens) (UniProt Q9Y336); experiment: Hs-Siglec9 ALPHAscreen SOP 20170721; settings: 10 µM
Trypanosoma cruzi = experiment: Trypanosoma cruzi phosphomannomutase and mannose-1-phosphate guanylyltransferase assay; type: functional; settings: 10 µM
[4] = target: T2, Arginase-2, mitochondrial (Homo sapiens) (UniProt P78540); experiment: in vitro enzyme assay to detect the production of urea directly proportional to the activity of Arginase II; type: functional; settings: 33.3 µM; also: in the data most compounds retested in dose-response had high values
T2 sequence (whole entry): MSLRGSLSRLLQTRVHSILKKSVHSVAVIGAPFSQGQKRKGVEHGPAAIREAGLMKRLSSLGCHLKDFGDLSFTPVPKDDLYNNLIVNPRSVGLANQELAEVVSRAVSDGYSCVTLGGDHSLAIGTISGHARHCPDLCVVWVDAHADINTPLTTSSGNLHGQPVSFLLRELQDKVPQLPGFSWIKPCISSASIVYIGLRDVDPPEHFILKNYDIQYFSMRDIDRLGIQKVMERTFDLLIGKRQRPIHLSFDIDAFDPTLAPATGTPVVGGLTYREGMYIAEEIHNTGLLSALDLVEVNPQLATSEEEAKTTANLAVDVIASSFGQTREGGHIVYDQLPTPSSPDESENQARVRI

[5] = target: T3, Proteasome subunit beta (Trypanosoma cruzi) (UniProt O96673); experiment: Trypanosoma cruzi proteasome chymotrypsin-like activity (TcProtChymo) assay.; also: in the data most compounds retested in dose-response had high values; type: functional; settings: 9.37 µM
T3 sequence (whole entry): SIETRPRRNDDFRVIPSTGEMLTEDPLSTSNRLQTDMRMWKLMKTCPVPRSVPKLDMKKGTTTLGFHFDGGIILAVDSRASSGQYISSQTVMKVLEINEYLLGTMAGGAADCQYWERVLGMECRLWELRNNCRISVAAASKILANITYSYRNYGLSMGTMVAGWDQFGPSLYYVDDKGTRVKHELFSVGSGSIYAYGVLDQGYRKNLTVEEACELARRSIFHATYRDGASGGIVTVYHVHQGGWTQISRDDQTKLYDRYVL

Homo sapiens = species: Homo sapiens; experiment: To identify inhibition of the IFN signalling (Jak-Stat) pathway via expression of an eGFP reporter gene under the control of an IFN-stimulated response element (ISRE) containing MxA promoter.; type: functional; settings: 30 µM
[6] = target: T4, Tyrosyl-tRNA synthetase, putative (Trypanosoma cruzi (strain CL Brener)) (UniProt Q4DSP6); experiment: Trypanosoma cruzi tyrosyl tRNA synthetase (TcYRS) _High Tyrosine SOP; type: functional; settings: 30 µM; also: in the data most compounds retested in dose-response had high values
T4 sequence (whole entry): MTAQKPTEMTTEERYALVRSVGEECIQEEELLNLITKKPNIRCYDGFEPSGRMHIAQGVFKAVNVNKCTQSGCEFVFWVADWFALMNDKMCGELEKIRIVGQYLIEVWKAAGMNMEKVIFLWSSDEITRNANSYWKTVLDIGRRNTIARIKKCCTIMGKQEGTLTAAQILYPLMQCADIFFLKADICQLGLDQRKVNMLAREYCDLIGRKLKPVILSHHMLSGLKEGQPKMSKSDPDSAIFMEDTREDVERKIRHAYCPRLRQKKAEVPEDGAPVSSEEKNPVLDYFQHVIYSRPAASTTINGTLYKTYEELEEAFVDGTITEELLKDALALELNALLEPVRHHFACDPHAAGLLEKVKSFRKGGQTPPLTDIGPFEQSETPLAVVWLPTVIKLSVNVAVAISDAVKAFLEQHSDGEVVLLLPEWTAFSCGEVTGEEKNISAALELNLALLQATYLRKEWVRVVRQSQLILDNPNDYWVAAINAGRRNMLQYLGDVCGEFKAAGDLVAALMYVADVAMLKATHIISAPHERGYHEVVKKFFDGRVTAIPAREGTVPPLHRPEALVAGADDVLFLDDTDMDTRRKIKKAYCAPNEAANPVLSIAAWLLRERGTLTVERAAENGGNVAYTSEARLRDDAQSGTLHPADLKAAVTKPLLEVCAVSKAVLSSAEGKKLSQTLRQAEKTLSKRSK

[7] = target: T4, Tyrosyl-tRNA synthetase, putative (Trypanosoma cruzi (strain CL Brener)); experiment: Trypanosoma cruzi tyrosyl tRNA synthetase (TcYRS) SOP; type: functional; settings: 30 µM
[8] = target: Chromo domain-containing protein 1 (Saccharomyces cerevisiae (strain ATCC 204508 / S288c) (Baker's yeast)) (UniProt P32657); experiment: ScCHD-1 Enzyme Inhibition Assay; type: functional; settings: 30 µM; also: in the data most compounds retested in dose-response had high values
[9] = target: AMP-activated protein kinase, AMPK (Homo sapiens) (UniProt P54646+O43741+P54619+Q9UGJ0+Q9Y478+Q13131+Q9UGI9); experiment: AMP-dependent Kinase enzyme assay. An in vitro enzyme assay that detects ADP turnover that is directly proportional to AMPK activity. This uses naive AMPK that is activated during the assay with MK-8722; type: functional; settings: 30 µM

Sequence of Chromo domain-containing protein 1 (Saccharomyces cerevisiae (strain ATCC 204508 / S288c) (Baker's yeast)) (P32657 whole entry, the tested form may be a part): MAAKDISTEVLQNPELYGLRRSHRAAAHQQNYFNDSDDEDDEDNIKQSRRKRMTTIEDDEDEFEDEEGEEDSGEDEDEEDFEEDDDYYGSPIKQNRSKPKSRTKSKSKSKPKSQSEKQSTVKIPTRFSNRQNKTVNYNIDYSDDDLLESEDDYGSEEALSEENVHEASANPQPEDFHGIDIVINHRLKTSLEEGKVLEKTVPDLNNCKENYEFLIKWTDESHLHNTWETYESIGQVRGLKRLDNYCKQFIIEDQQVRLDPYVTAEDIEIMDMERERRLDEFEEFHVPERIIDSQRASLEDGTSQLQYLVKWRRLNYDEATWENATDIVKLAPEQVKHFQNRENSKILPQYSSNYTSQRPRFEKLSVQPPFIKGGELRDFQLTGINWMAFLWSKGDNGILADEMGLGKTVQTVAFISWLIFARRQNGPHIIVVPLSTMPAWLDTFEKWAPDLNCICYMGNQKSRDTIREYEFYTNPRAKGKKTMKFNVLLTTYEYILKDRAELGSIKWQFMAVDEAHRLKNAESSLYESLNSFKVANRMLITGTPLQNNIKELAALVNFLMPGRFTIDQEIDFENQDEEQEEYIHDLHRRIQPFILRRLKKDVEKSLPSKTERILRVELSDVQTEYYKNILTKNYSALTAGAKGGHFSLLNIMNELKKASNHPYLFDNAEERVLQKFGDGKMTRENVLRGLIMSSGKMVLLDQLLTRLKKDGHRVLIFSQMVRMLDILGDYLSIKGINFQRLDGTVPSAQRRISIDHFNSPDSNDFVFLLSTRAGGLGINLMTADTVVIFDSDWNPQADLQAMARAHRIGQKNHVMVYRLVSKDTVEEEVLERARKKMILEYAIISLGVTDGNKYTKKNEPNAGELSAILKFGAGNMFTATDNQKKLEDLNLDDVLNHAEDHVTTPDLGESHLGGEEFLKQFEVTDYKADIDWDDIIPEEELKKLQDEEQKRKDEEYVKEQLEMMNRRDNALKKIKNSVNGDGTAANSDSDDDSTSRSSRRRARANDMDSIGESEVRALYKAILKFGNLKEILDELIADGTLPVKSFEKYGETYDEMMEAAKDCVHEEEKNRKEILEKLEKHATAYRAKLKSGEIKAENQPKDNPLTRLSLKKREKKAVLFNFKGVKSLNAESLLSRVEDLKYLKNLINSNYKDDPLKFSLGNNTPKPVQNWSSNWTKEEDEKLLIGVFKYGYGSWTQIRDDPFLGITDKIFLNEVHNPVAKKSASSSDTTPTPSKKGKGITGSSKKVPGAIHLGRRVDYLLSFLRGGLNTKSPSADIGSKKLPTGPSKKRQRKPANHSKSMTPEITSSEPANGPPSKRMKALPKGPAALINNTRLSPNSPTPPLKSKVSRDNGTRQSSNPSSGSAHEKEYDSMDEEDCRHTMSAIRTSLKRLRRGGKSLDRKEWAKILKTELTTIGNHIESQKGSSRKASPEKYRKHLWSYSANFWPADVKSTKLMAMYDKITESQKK
Sequence of Sialic acid-binding Ig-like lectin 9 (Homo sapiens) (Q9Y336 whole entry): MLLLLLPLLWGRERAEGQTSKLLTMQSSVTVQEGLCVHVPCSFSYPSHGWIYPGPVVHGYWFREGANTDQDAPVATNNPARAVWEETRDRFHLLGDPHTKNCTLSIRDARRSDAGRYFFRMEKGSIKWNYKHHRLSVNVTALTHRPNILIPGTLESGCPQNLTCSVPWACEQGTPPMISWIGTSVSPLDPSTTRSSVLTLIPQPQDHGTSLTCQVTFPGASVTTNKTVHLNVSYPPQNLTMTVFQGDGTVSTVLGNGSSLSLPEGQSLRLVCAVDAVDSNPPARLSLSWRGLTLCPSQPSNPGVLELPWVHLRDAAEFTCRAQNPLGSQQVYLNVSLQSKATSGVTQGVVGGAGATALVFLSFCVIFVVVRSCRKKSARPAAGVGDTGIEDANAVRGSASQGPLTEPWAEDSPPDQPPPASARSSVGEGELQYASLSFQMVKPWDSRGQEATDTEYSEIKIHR
Sequence of Protein translocase subunit SecA (Escherichia coli (strain K12)) (P10408 whole entry): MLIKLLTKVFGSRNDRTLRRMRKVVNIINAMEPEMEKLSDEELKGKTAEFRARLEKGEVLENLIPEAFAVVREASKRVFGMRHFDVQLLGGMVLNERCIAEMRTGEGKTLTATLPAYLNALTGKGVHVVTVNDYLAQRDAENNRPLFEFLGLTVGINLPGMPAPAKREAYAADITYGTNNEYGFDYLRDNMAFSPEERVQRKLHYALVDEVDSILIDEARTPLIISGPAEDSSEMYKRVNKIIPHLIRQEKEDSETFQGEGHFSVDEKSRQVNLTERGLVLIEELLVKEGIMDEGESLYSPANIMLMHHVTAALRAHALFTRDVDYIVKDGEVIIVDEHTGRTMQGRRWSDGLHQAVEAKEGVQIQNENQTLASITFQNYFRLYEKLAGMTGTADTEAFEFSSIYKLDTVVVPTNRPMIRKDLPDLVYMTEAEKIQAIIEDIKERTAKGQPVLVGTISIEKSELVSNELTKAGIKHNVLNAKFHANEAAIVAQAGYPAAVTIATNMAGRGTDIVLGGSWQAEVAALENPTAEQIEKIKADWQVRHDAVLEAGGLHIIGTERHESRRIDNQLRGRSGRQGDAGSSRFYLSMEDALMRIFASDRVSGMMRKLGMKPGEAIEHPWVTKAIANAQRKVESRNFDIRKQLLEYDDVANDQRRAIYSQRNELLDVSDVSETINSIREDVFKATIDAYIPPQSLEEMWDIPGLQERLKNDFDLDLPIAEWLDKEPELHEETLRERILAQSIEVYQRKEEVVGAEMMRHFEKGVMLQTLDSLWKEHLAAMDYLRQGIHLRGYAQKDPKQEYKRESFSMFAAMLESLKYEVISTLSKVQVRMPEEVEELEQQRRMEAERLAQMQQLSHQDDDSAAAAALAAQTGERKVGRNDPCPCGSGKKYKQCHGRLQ

Structure (SMILES) | Percent Effect [1] [%] | Percent Effect [2] [%] | Percent Effect [3] [%] | Percent Effect (Trypanosoma cruzi) [%] | Percent Effect [4] [%] | Percent Effect [5] [%] | Percent Effect (Homo sapiens) [%] | Percent Effect [6] [%] | Percent Effect [7] [%] | Percent Effect [8] [%] | Percent Effect [9] [%]
COc1ccc(CC(=O)N2C[C@@H]3COC[C@]3(CN(C)C)C2)cc1 | -3.95 | -42.9 | 3.29 | 3.8 | -6.07 | 1.15 | -12.9 | -26.8 | -43.6 | 1.23 | 
Cc1cnn(CC2CN(CC(=O)N(C)c3nccs3)CCO2)c1 (stereo not drawn) | -4.67 | 8 | 4.67 | 0.201 | -2.66 | 9.75 | 13.5 | 4.74 | 10.3 | -8.81 | 
Cn1nc2c(cc1=O)CN(Cc1nnc(-c3ccco3)o1)CC2 | -3.79 | 17.9 | -11.1 | 4.6 | 1.23 | 13.2 | 7.66 | 4.31 | 22.9 | 17.4 | 
CN(C)c1ccc(C(=O)N2CCN(Cc3cscn3)CC2)cc1F | 0.885 | 13 | 8.14 | 1.31 | 3.07 | 9.12 | -8.07 | -10.8 | 23.5 | -2.52 | 
Cc1noc(C2CCN(C(=O)CCc3nccs3)CC2)n1 | 0.362 | 17.9 | -8.4 | -1.78 | 3.28 | 5.72 | 17.8 | 6.22 | 13.2 | -4.78 | 
Cc1nn(C)c(N(C)C)c1CNCCCN(C)S(C)(=O)=O | -1.22 | 12.8 | -8.74 | -3.47 | 5.33 | 10.2 | 4.19 | 2.39 | 18.1 | -3.07 | 
O=C(c1ccc2c(c1)OCO2)N1CCN(c2cnccn2)CC1 | -4.95 | 12.8 | -0.564 | -1.6 | 4.51 | 10.2 | 16 | 5.26 | 13.2 | -6.8 | 
CN1CC(c2ccccc2)CC2(CCN(CC(=O)N(C)C)CC2)C1 (stereo not drawn) | -6.25 | 5.41 | 9.32 | 8.44 | -3.85 | 9.42 | -25 | 1.6 | 17.1 | -2.37 | 
Cn1ccc(CN2CCC(NC(=O)NC3CCCCC3)CC2)cc1=O | -2.35 | 10.3 | 10.4 | -2.16 | 6.15 | -1.28 | 27.9 | 4.31 | 10.8 | -1.97 | 
COCCCN1CC2(CCCCN2C(=O)c2ccsc2)CC1=O (stereo not drawn) | 0.227 | 3.9 | 1.99 | 2.44 | 1.83 | 0.601 | 15.2 | 0 | 7.5 | 2.21 | 
Fc1ccc(-c2nnc(CN3CCn4c(nnc4C4CC4)C3)o2)cc1 | -4.82 | -18.7 | 2.87 | -3.81 | 1.77 | 3.99 | -0.798 | 10 | 15.4 | -6.37 | 
Cc1noc(C)c1CC(=O)OCC(=O)N1CCc2sccc2C1 | -3.42 | 18.7 | 0.304 | 0.201 | -3.99 | 14.3 | 12.1 | 6.84 | 23.1 | -8.07 | 
COCC1CC2(CCN(Cc3cnn(C)c3)CC2)CN1C(C)C (stereo not drawn) | -5.94 | 6.49 | -6.16 | -2.82 | -4.45 | 11.6 | 2.36 | -2.63 | 2.56 | -4 | 
Cc1cc(C)n(CCCN(C)c2cc(C3CC3)ncn2)n1 |  |  |  |  |  |  |  |  |  |  | 6.65
CCOC1COC2(CCN(Cc3cccc(F)c3)CC2)C1 (stereo not drawn) | -1.34 | 14.3 | -2.76 | -1.13 | 0.457 | 5.75 | 21.4 | 2.9 | 7.5 | -7.79 | 
CCCn1[nH]cc/c1=N\C(=O)CN1CCc2cnc(CC)nc2C1 | 0.849 | 0 | 1.8 | -2.61 | 9.76 | 2.29 | 3.62 | 11.1 | 7.69 | 5.4 | 
COc1ccc(C(N)c2cccc(S(C)(=O)=O)c2)cc1 (stereo not drawn) | -6.1 | 18.7 | 7.33 | 2.41 | -6.65 | 4.83 | 9.08 | 4.74 | 15.4 | -12.4 | 
O=c1cccnn1CC1CN(Cc2ccsc2)Cc2nccn2C1 (stereo not drawn) | -8.45 | -40.3 | 11 | -1.66 | 3.64 | 8.91 | -4.15 | 14.2 | 15.4 | 4.94 | 
CC(OCC1CC1)C(=O)Nc1nccn1Cc1ccccc1 (stereo not drawn) |  |  |  |  |  |  |  |  |  |  | 5.4
Cc1cnn(C2CCCN(C(=O)c3cc(-c4cccs4)n[nH]3)C2)c1 (stereo not drawn) |  |  |  |  |  |  |  |  |  |  | -1.86
CS(=O)(=O)N1CCC[C@]2(C[C@@H](Oc3ncccc3F)CO2)C1 | -5.48 | 11.7 | -6.01 | -0.682 | 4.05 | 10.3 | -0.297 | 12.1 | 12.8 | 1.06 | 
COc1ccc(CN2C[C@@H]3COC[C@]3(CN(C)C)C2)cc1 | -12.1 | -1.3 | -2.55 | 1.07 | -1.22 | 8.56 | -15 | 4.74 | 7.69 | -0.368 | 
